KDM5B inhibitor: inhibitors of human KDM5B histone demethylase | Q9UGL1 | KDM5B demethylase, FDH-coupled NADH fluorescence (FDH is formaldehyde dehydrogenase) | Potency, µM (titrated, usually from 57.7 µM), hits mostly inhibitors | 220,000 compounds, 2.6% hits; active means well fitted inhibition curve with a large enough effect; further: 0% is about no effect; nearly all actives have a fitted effect of over 70% in size
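Here, H3K4me3 peptide (12.5 µM in substrate mix) is demethylated by KDM5BΔAP, 200 nM final, after 10 min compound exposure. Formaldehyde product is coupled through FDH (0.25 U/mL in mix) to NADH fluorescence; 30-min ΔRFU feeds dose-response curves.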
Starred values were filed as active, the others as inactive; i = inactive. The entries come from a sample that favours hits as a whole. Potency means the concentration at half of the fitted maximal effect.

SMILES	KDM5B inhibitor
CNC(=O)c1cn2c(n1)CN(C(=O)c1cccnc1)CC2	i
CN(CC(=O)Nc1ccc(Nc2ccccc2)cc1)S(=O)(=O)c1ccccc1	i
COc1ccc(OC)c(CNC(=O)C2CCN(C(=O)N3CC4CC(C3)[C@H]3CCCC(=O)N3C4)CC2)c1 (some centres not stated)	i
COc1ccc(C(=O)N2CCCn3cc(-c4ccccc4)nc32)cn1	i
O=C(Cn1nc2c(cc1=O)CCCCC2)NC1CCCC1	i
Cc1ccc(NC(=O)C2CC(=O)N(c3n[nH]c4cccc(F)c34)C2)nc1 (configuration not stated)	i
COc1ccc(/C=C/c2cc(C(=O)O)c3ccccc3n2)cc1OC	i
Cc1ccccc1NC(=O)c1ccc2c(c1)NC(=O)CS2	i
Cc1n[nH]c(C)c1Cl	i
O=C(CCc1cn2ccccc2n1)N[C@H]1[C@@H]2CCO[C@@H]2[C@@H]1C1CCCC1	28µM*
COc1ccc(NC(=O)c2ccc(Cn3ccn4nc5c(c4c3=O)CCCC5)cc2)cc1OC	i
O=C(NCC(F)F)c1nc2sccn2c1Br	i
COc1ccccc1C(=O)N1CCn2c(nn(-c3ccc(F)cc3F)c2=O)C1	i
O=C(COc1ncnc2ccc(Br)cc12)Nc1cccc(Br)c1	i
N#C/C(=C\c1c[nH]c2ccccc12)c1ccccc1	i
CCOCC1(C)COc2ccc(C(=O)Nc3cccc(OC)c3)cc2N1 (configuration not stated)	32µM*
COc1ccc(Cl)cc1C(=O)Nc1ccc(C(C)(C)C)cc1	i
CC(C)(/C=N/O)/[N+]([O-])=C/c1ccc(Cl)cc1Cl	i
O=C1CC(c2noc(-c3ccccc3)n2)CN1c1ccc(Cl)cc1 (configuration not stated)	i
Fc1cccc(-n2cc(CN3CCCC4(CCOC4)C3)cn2)c1 (configuration not stated)	i
O=C(CCCc1ccccc1)NC1CCN(c2cc(-c3ccccc3)[nH]n2)CC1	i
O=C(NCc1cc(F)cc(F)c1)c1nnn2c1COC(c1ccc(Br)cc1)C2 (configuration not stated)	i
N#Cc1c(N)n[nH]c1CCCNC(=O)c1cn(Cc2ccccc2)nc1-c1ccccc1	i
Cn1nc(C(F)(F)F)c(-c2cccc(C(F)(F)F)c2)c1NC(=O)c1cccnc1	i
CC1CCC(NC(=O)C2CCN(C(=O)c3ncn4c3COC(c3ccc(F)cc3)C4)CC2)CC1 (configuration not stated)	i
SMILES	KDM5B inhibitor
COCCNC(=O)CCCN1C(=O)COc2ccc(C(=O)COc3cc(C)ccc3F)cc21	i
COc1ccc2nc([C@H]3CCN(C4CCCCC4)C3)[nH]c2c1	28µM*
CN1C[C@@H](NC(=O)Nc2ccccc2)C[C@H]1c1nc(-c2ccccc2)no1	35µM*
O=C(CCc1nnc2ccc(NCc3ccc(Cl)cc3)nn12)NCc1ccc(Cl)cc1	i
CC(=O)N1CCC(N2CC[C@H](c3nc4ccc(F)cc4[nH]3)C2)CC1	i
COC(=O)C[C@@H]1CCN(C(=O)COc2ccccc2)C[C@@H]1CC1=NCCc2cc(OC)c(OC)cc21	25µM*
CC(=O)Nc1cccc(NC(=O)C2(Cc3nc4ccccc4s3)CCCC2)c1	i
Cc1ccc(NC(=O)Cn2nc(-c3ccco3)ccc2=O)cc1C	i
COc1ccc2cc(-c3nc(-c4nonc4N)no3)c(=O)oc2c1	i
COCc1nc2nc(-c3ccccc3)c(-c3ccc(OC)nc3)cc2n1C	35µM*
O=C(NCc1nnc2cc(-c3nc(C4CC4)no3)ccn12)c1ccc2[nH]ccc2c1	i
Cc1ccc2cc(C(=O)NC3CCS(=O)(=O)C3)c(C)nc2c1 (configuration not stated)	i
OCC1CN(c2ncccn2)CC12CCN(Cc1ccncc1)CC2 (configuration not stated)	22µM*
COc1ccc([C@H]2C[C@@H](O)[C@@H](O)[C@@H]2NC(=O)c2cccc(OC)c2)cc1	i
CCN(CC(=O)NCc1cccs1)C(=O)CCCOc1ccccc1	i
Cc1ccc(C)c(N2CCN(C(=O)c3cc4cc([N+](=O)[O-])ccc4oc3=O)CC2)c1	i
Cc1ccc(CC(=O)NC2CCN(c3cc(C(F)(F)F)ncn3)CC2)cc1	i
Cc1nc2cc(NC(=O)c3cccc(F)c3)ccc2o1	i
Cc1ncc(-c2ccc(C)c(S(=O)(=O)Nc3ccc(Cl)cc3F)c2)o1	i
Cc1cc(C)c(CNC(=O)c2nc(-c3cnn(C)c3)cc3c2ccn3C)c(=O)[nH]1	22µM*
CCOC(=O)C1CCN(c2nc3ccccc3nc2C(C#N)C(=O)NCCOC)CC1 (configuration not stated)	i
CCNC(=O)C1CCN(C(=O)c2ccc3nc(-c4ccccc4)cn3c2)C1 (configuration not stated)	28µM*
Cc1ccc(-c2cnc(CCC(=O)Nc3ccc(OC(F)F)cc3)o2)cc1	i
O=C(O)C/C(=C/c1cc(Br)cs1)c1nc2ccccc2o1	i
O=C(COc1cc(F)ccc1[N+](=O)[O-])Nc1ccc2c(c1)CCC2	i
SMILES	KDM5B inhibitor
Cc1cn2nc(C(=O)N3CCN(c4ccccc4)CC3)cc2c(N(C)Cc2ccccc2)n1	25µM*
Cc1cccc(C(=O)Nc2ccc3nc(SCc4ccc(I)cc4)sc3c2)c1	i
Cc1cccc(S(=O)(=O)Nc2nc3ccccc3nc2Nc2cccc(F)c2)c1	i
Clc1ccccc1COc1ccc(CNCc2cccnc2)cc1	i
O=C1c2ccccc2S(=O)(=O)N1Cc1nc(-c2ccc(F)cc2)cs1	i
COc1ccc(C(=O)N2CCCC3(COc4ccccc4C(=O)N3)C2)cc1 (configuration not stated)	i
COc1ccc(-c2ncc(CN3CCCC4(C3)CN(C)C(=O)O4)cn2)cc1 (configuration not stated)	14µM*
Cn1ncc2c(C(=O)NCc3cccnc3)cc(-c3ccc(Cl)cc3Cl)nc21	79µM*
O=C(c1cnc2ccccn12)N1CCc2c(nc(-c3ccccc3)[nH]c2=O)C1	i
O=C1c2cc(N3CCOCC3)nc(-c3ccccc3F)c2CN1CC(F)(F)F	32µM*
CCCCn1c(=O)c2ccccc2n(CC(=O)Nc2cccc(C(F)(F)F)c2)c1=O	i
COc1ccc(C(=O)Nc2ccc([C@H]3OCC(=O)N[C@@H]3CO)cc2)cc1OC	i
Cc1cccc(N2CCN(S(=O)(=O)c3c(C)nc4scc(C)n4c3=O)CC2)c1C	i
COc1ccc(-c2ccc3ncc(Nc4ccc(CN5CCN(C)CC5)cc4)n3n2)cn1	i
CCc1cc(C(=O)NC(C)CCc2ccccc2)sc1C (configuration not stated)	i

High-throughput results from PubChem.
